From PubChem BioAssay (Tox21)
“And” between values parts separate entries of the source, which are not always exact repeats. Equal entries are not always repeated. Inconclusive results are not listed. Some compounds were tested as several samples or in several runs, with calls that do not always agree. The source made the active and inactive calls. The call rests on the fitted dose curve; in most records, active means well fitted curve in the direction sought with a large enough effect in the repeat runs; inconclusive means weak or mixed curves; inactive means no such curve, though single readings can be large; an effect the other way counts as inactive or inconclusive.

What was measured:
[1] = A CellTox Green Cytotoxicity Assay to monitor cytotoxicity in HEK293 cells - 40 hour (AID 1224871); further: nearly all actives have a fitted effect of over 45% in size; further: potency means the concentration at half of the fitted maximal effect
Procedure, shortened: (§1)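 Tox21 screen in HEK293: membrane-impermeant cyanine dye fluoresces on binding dead-cell DNA; compound pinned 5 h post-seeding, plates held at 37 C, signal read repeatedly through 40 h.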

[2] = qHTS RealTime-Glo MT Cell Viability Assay in HepG2 cells - 8 hour (AID 1224873); further: nearly all actives have a fitted effect of over 55% in size; further: potency means the concentration at half of the fitted maximal effect
Procedure, shortened: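 Real-time viability: cells seeded at 600 per well together with NanoLuc and cell-permeant prosubstrate, compounds added after 5 h incubation. Luminescence tracked at 0, 8, 16, 24, 32 and 40 h of exposure.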

[3] = qHTS RealTime-Glo MT Cell Viability Assay in HEK293 cells - 40 hour (AID 1224874); details: RealTime-Glo luminescence; max response: stronger effect = lower value; further: nearly all actives have a fitted effect of over 50% in size; further: potency means the concentration at half of the fitted maximal effect
Procedure, shortened: (§2)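 HEK293 + NanoLuc + prosubstrate, 600 cells/well; 5 h, 37 C/5% CO2; compound 23 nL in DMSO by pintool; 37 C; luminescence read at 0, 8, 16, 24, 32 and 40 h time points.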

[4] = A CellTox Green Cytotoxicity Assay to monitor cytotoxicity in HEK293 cells - 24 hour (AID 1224875); further: nearly all actives have a fitted effect of over 45% in size; further: potency means the concentration at half of the fitted maximal effect
Procedure, shortened: as §1

[5] = qHTS RealTime-Glo MT Cell Viability Assay in HepG2 cells - 32 hour (AID 1224877); further: nearly all actives have a fitted effect of over 55% in size; further: potency means the concentration at half of the fitted maximal effect
Procedure, shortened: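 Tox21 10K library screened in qHTS format on HepG2 cells carrying RealTime-Glo reagents. Compounds were added after a 5 h preincubation, and the luminescent signal from continuous culture was measured repeatedly during 40 h treatment.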

[6] = qHTS RealTime-Glo MT Cell Viability Assay in HEK293 cells - 0 hour (AID 1224880); further: top concentration of the series differs between compounds; nearly all actives have a fitted effect of over 45% in size
Procedure, shortened: as §2

[7] = A CellTox Green Cytotoxicity Assay to monitor cytotoxicity in HepG2 cells - 16 hour (AID 1224876); further: nearly all actives have a fitted effect of over 45% in size; further: potency means the concentration at half of the fitted maximal effect
Procedure, shortened: (§3)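 Measurements at 0, 8, 16, 24, 32 and 40 h of treatment captured CellTox Green fluorescence in HepG2 cells that had been co-plated with reagent and preincubated 5 h at 37 C/5% CO2.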

[8] = A CellTox Green Cytotoxicity Assay to monitor cytotoxicity in HepG2 cells - 24 hour (AID 1224878); further: nearly all actives have a fitted effect of over 45% in size; further: potency means the concentration at half of the fitted maximal effect
Procedure, shortened: as §3

[9] = A CellTox Green Cytotoxicity Assay to monitor cytotoxicity in HepG2 cells - 40 hour (AID 1224879); further: nearly all actives have a fitted effect of over 40% in size; further: potency means the concentration at half of the fitted maximal effect
Procedure, shortened: as §3

[10] = qHTS RealTime-Glo MT Cell Viability Assay in HEK293 cells - 16 hour (AID 1224872); further: nearly all actives have a fitted effect of over 50% in size; further: potency means the concentration at half of the fitted maximal effect
Procedure, shortened: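 Luminescence generated by NanoLuc from substrate produced by living HEK293 cells served as the viability signal. Each value reflects the reading at its stated time point during continuous 40 h compound exposure at 37 C.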
On the % scale 0 is the no-effect control and ±100 the full control effect.

CC(=O)c1cc(C(C)(C)C)cc2c1CCC2(C)C
active: Potency [1] 38.9 µM | Potency [4] 38.9 µM
inactive: Potency [2] | max response [3] -21.2% | Potency [5] | Potency [6]

O=C(CCl)C(Cl)Cl
inactive: Potency [2] | Potency [7] | Potency [6]
active: Potency [1] 24.8 µM | Potency [3] 17.5 µM

CCOP(=S)(OCC)SCS(=O)(=O)CC
inactive: Potency [1] | Potency [2] | Potency [4] | Potency [7] | Potency [5] | Potency [8] | Potency [9]

Cc1cc(SCc2sc(-c3ccc(C(F)(F)F)c(F)c3)nc2C)ccc1OCC(=O)O
inactive: Potency [1] | Potency [2] | Potency [4] | Potency [7] | Potency [5] | Potency [8] | Potency [9] | Potency [6]

O=C(O)c1cc[c]([Hg][Cl])cc1
inactive: Potency [6]
active: Potency [1] 17.4 µM | Potency [2] 34.7 µM | Potency [3] 15.5 µM | Potency [4] 24.5 µM | Potency [7] 38.9 µM | Potency [5] 24.5 µM | Potency [8] 27.5 µM | Potency [9] 19.5 µM

O=C(CBr)c1ccc(O)cc1
inactive: Potency [1] | Potency [2] | max response [3] 22.3% | Potency [7] | Potency [5] | Potency [8] | Potency [6]

COc1ccc(OC)c(C=O)c1
inactive: Potency [1] | Potency [2] | Potency [4] | Potency [5] | Potency [8] | Potency [9]

CCCOCC(=Nc1ccc(Cl)cc1C(F)(F)F)n1ccnc1
active: Potency [1] 48.9 µM | Potency [3] 48.9 µM | Potency [7] 43.6 µM | Potency [8] 43.6 µM | Potency [9] 43.6 µM
inactive: Potency [6]

CC1(C)C(/C=C(\Cl)C(F)(F)F)C1C(=O)OC(C#N)c1cccc(Oc2ccccc2)c1 (configuration not stated)
inactive: Potency [1] | Potency [2] | Potency [4] | Potency [7] | Potency [5] | Potency [8] | Potency [9] | Potency [6]

N#CCCC(Br)(C#N)CBr (configuration not stated)
inactive: Potency [6]
active: Potency [10] 38.9 µM | Potency [2] 49 µM | Potency [3] 21.9 µM | Potency [4] 54.9 µM | Potency [7] 43.6 µM | Potency [5] 34.7 µM | Potency [8] 38.9 µM | Potency [9] 24.5 µM

ClC(Cl)=C(c1ccc(Cl)cc1)c1ccc(Cl)cc1
active: Potency [1] 43.6 µM
inactive: Potency [2] | Potency [7] | Potency [5] | Potency [8] | Potency [9] | Potency [6]

CCCCCCCCCCCCCCCC[N+](C)(C)C
inactive and 49 µM (active): Potency [2]
active: Potency [1] 23.7 µM and 43.6 µM and 23.9 µM | Potency [7] 23.7 µM and 49 µM and 23.9 µM | Potency [5] 43.6 µM and 23.9 µM | Potency [8] 21.1 µM and 23.9 µM | Potency [9] 21.1 µM and 13.8 µM and 21.3 µM

ClCCN1CCOCC1
inactive: Potency [10] | Potency [2] | max response [3] -16.3% | Potency [4] | Potency [7] | Potency [5] | Potency [8] | Potency [9] | Potency [6]

CCCCOP(=O)(CCCC)OCCCC
inactive: Potency [1] | Potency [2] | Potency [4] | Potency [5] | Potency [8] | Potency [6]

NC(=O)c1ccc(N)nc1
inactive: Potency [1] | Potency [2] | Potency [4] | Potency [7] | Potency [5] | Potency [8] | Potency [6]

Clc1ccc(CSC(Cn2ccnc2)c2ccc(Cl)cc2Cl)cc1 (configuration not stated)
inactive: Potency [1] | Potency [7] | Potency [8] | Potency [9] | Potency [6]

COS(=O)(=O)c1ccc(C)cc1
inactive: Potency [10] | Potency [2] | max response [3] 16.1% | Potency [4] | Potency [7] | Potency [5] | Potency [8] | Potency [6]

Oc1cccc(-c2ccccc2)c1
inactive: Potency [1] | Potency [2] | Potency [4] | Potency [7] | Potency [5] | Potency [8] | Potency [9] | Potency [6]

CCCCCCCCCCCCCCC(Br)C(=O)O (configuration not stated)
inactive: Potency [1] | max response [3] -7.18% | Potency [7] | Potency [5] | Potency [6]
active: Potency [9] 17.4 µM

c1ccc(Nc2ccc3ccccc3c2)cc1
active: Potency [9] 48.7 µM
inactive: Potency [1] | Potency [4] | Potency [7] | Potency [5]

O=C(Nc1ccc2[nH]ccc2c1)c1cc2cc(F)ccc2n1Cc1cccc(F)c1
inactive: Potency [1] | Potency [4] | Potency [8] | Potency [9] | Potency [6]

Nc1ccc([N+](=O)[O-])cc1Cl
inactive: Potency [1] | Potency [2] | Potency [4] | Potency [7] | Potency [5] | Potency [8] | Potency [9] | Potency [6]

N#CCCSCCC#N
inactive: Potency [10] | Potency [2] | max response [3] 8.18% | Potency [4] | Potency [7] | Potency [5] | Potency [8] | Potency [9] | Potency [6]

BrC(Br)Br
inactive: Potency [10] | Potency [2] | max response [3] 17.3% | Potency [4] | Potency [7] | Potency [5] | Potency [8] | Potency [6]

CC(Cc1ccc(C(C)(C)C)cc1)CN1C[C@@H](C)O[C@@H](C)C1 (some centres not stated)
inactive: Potency [2] | Potency [5] | Potency [6]
active: Potency [1] 49 µM | Potency [4] 49 µM

ClCc1ccccc1CCl
inactive: Potency [2] | Potency [7] | Potency [5]
active: Potency [1] 49 µM
